Test results published in PubChem BioAssay.
Inconclusive results are not listed. Activity calls are given as the source filed them.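 Rule for the calls, unless noted: active = normalized viability below 100% at a tested concentration; inactive = the rest.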

Legend:
[1] = growth inhibition of DIPG glioma cells, dose response, cell-based, SU-DIPG-XVII, MIPE5.0, CellTiter-Glo, qHTS (AID 1347060; cut-off not given, nearly all actives have AC50 up to about 26 µM;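 for AC50: cells exposed to compound for 48 hours before viability readout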); conditions: SU-DIPG-XVII viability, CellTiter-Glo ATP luminescence
[2] = growth inhibition of DIPG glioma cells, dose response, cell-based, SU-DIPG-XIII, MIPE4.0, CellTiter-Glo, qHTS (AID 1347061; cut-off not given, nearly all actives have AC50 up to about 37 µM;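 note: cells exposed to compound for 48 hours before readout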); conditions: SU-DIPG-XIII viability, CellTiter-Glo ATP luminescence
[3] = growth inhibition of DIPG glioma cells, dose response, cell-based, JHH-DIPG-1, MIPE4.0, CellTiter-Glo, qHTS (AID 1347062; cut-off not given, nearly all actives have AC50 up to about 27 µM;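 for AC50: cells exposed to compound for two days before readout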); conditions: JHH-DIPG-1 viability, CellTiter-Glo ATP luminescence
[4] = growth inhibition of DIPG glioma cells, dose response, cell-based, SU-DIPG-XIII, MIPE5.0, CellTiter-Glo, qHTS (AID 1347064; cut-off not given, nearly all actives have AC50 up to about 23 µM;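 for AC50: cells exposed to compound for 48 hours before the viability read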); conditions: SU-DIPG-XIII viability, CellTiter-Glo ATP luminescence
[5] = viability loss in pontine glioma line – cell-based, SU-DIPG-XXV, MIPE5.0, CellTiter-Glo, qHTS, dose response (AID 1347065; cut-off not given, nearly all actives have AC50 up to about 26 µM;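 note: cells exposed to compound for 48 hours before ATP readout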); conditions: CellTiter-Glo ATP luminescence
[6] = SU-DIPG-VI glioma cell viability, MIPE4.0 library, CellTiter-Glo luminescence, qHTS (AID 1347066; cut-off not given, nearly all actives have AC50 up to about 30 µM;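 note: cells exposed to compound for 48 hours before readout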); conditions: CellTiter-Glo ATP luminescence
[7] = JHH-DIPG-1 glioma cell viability, MIPE5.0 library, CellTiter-Glo luminescence, qHTS (AID 1347067; cut-off not given, nearly all actives have AC50 up to about 26 µM;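 note: cells exposed to compound for 48 hours before readout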); conditions: JHH-DIPG-1 glioma viability, CellTiter-Glo ATP luminescence
[8] = sensitizers of A549 cells to miR-34 induction, primary screen, imaging, A549 dox-inducible miR-34, nuclei and caspase counts (AID 1347080;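 active = compounds whose cell count with miR-34 switched on is under 0.7 times the count with it off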); conditions: A549 miR-34 inducible, Hoechst nuclei count, 48 h
[9] = modifiers of HSF1 nuclear foci, imaging, Selleck Cancer Library (AID 1347162; in the data active = plate-normalised HSF1 focus index below about 0.46); conditions: human cells, at 10 µM; SSMD: measured here: HSF1 foci SSMD mean; cell count: measured here: cell number; plate-normalised HSF1 focus index: stronger effect = lower value
[10] = survival rescue of mitochondrial mutant cells in low glucose, primary screen, MELAS cybrids, Rieske KO mouse fibroblasts, CellTiter-Glo (AID 1508586;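 active = mean z-score across replicates of 1.96 or higher in either the MELAS or the Rieske mutant cell line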;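 note: z relative to plate mean and SD of compound and empty wells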)
[11] = ovarian cancer cell viability with rucaparib, profiling panel, oncology-focused library, rucaparib conditional (AID 1508598); conditions: patient-derived ovarian cancer cells, CellTiter-Glo viability, 144 h, stronger effect = lower value
[12] = SU-DIPG-XXV glioma cell viability, MIPE5.0 library, qHTS (AID 1347068; cut-off not given, nearly all actives have IC50 up to about 30 µM)
[13] = stronger effect = lower value, cell number ratio, induced over uninduced
[14] = measured here: relative caspase fold change +Dox/-Dox
[15] = measured here: total cells with miR-34 induction, stronger effect = lower value
[16] = measured here: total cells without miR-34 induction
[17] = MELAS cybrid survival, CellTiter-Glo 48 h, stronger effect = higher value
[18] = Rieske KO mouse fibroblast survival, CellTiter-Glo 72 h
[19] = at 0.000305 µM, OCI-C5x cells, with rucaparib 10 µM, 100% = cells with rucaparib alone
[20] = at 0.000305 µM, OCI-C5x cells, without rucaparib
[21] = at 0.000305 µM, OCI-P5x cells, with rucaparib 20 µM, 100% = cells with rucaparib alone
[22] = at 0.000305 µM, OCI-P5x cells, without rucaparib
[23] = at 0.00122 µM, OCI-C5x cells, with rucaparib 10 µM, 100% = cells with rucaparib alone
[24] = at 0.00122 µM, OCI-C5x cells, without rucaparib
[25] = at 0.00122 µM, OCI-P5x cells, with rucaparib 20 µM, 100% = cells with rucaparib alone
[26] = at 0.00122 µM, OCI-P5x cells, without rucaparib
[27] = at 0.00488 µM, OCI-C5x cells, with rucaparib 10 µM, 100% = cells with rucaparib alone
[28] = at 0.00488 µM, OCI-C5x cells, without rucaparib
[29] = at 0.00488 µM, OCI-P5x cells, with rucaparib 20 µM, 100% = cells with rucaparib alone
[30] = at 0.00488 µM, OCI-P5x cells, without rucaparib
[31] = at 0.0195 µM, OCI-C5x cells, with rucaparib 10 µM, 100% = cells with rucaparib alone
[32] = at 0.0195 µM, OCI-C5x cells, without rucaparib

Cn1cnc2c(F)c(Nc3ccc(Br)cc3Cl)c(C(=O)NOCCO)cc21
2.54: SSMD [9]
inactive: outcome [6] | fold change [8, 13] 1.01 | plate-normalised HSF1 focus index [9] 1.09 | z-score [10, 17] -0.103 | viability [11, 19] 105% | viability [11, 20] 106% | viability [11, 23] 104% | viability [11, 27] 101% | viability [11, 31] 110% | viability ([11]; at 0.0781 µM, OCI-C5x cells, with rucaparib 10 µM, 100% = cells with rucaparib alone) 102% | viability ([11]; at 0.313 µM, OCI-C5x cells, with rucaparib 10 µM, 100% = cells with rucaparib alone) 104%
-0.489: z-score [10, 18]
3770: cell count [8, 15]
7320: cell count [9]
active: AC50 [1] 4.17 µM | AC50 [2] 10.5 µM | AC50 [3] 9.35 µM | AC50 [4] 5.9 µM | AC50 [5] 4.68 µM | AC50 [7] 0.833 µM | viability [11, 21] 80.8% | viability [11, 22] 84.9% | viability [11, 24] 92.6% | viability [11, 25] 81.4% | viability [11, 26] 82.8% | viability [11, 28] 93.7% | viability [11, 29] 70.3% | viability [11, 30] 75.1% | viability [11, 32] 92.3% | viability ([11]; at 0.0195 µM, OCI-P5x cells, with rucaparib 20 µM, 100% = cells with rucaparib alone) 56.4% | viability ([11]; at 0.0195 µM, OCI-P5x cells, without rucaparib) 70.1% | viability ([11]; at 0.0781 µM, OCI-C5x cells, without rucaparib) 83.8% | viability ([11]; at 0.0781 µM, OCI-P5x cells, with rucaparib 20 µM, 100% = cells with rucaparib alone) 53.5% | viability ([11]; at 0.0781 µM, OCI-P5x cells, without rucaparib) 65.2% | viability ([11]; at 0.313 µM, OCI-C5x cells, without rucaparib) 80.4% | viability ([11]; at 0.313 µM, OCI-P5x cells, with rucaparib 20 µM, 100% = cells with rucaparib alone) 43.6% | viability ([11]; at 0.313 µM, OCI-P5x cells, without rucaparib) 59.6% | viability ([11]; at 1.25 µM, OCI-C5x cells, with rucaparib 10 µM, 100% = cells with rucaparib alone) 84% | viability ([11]; at 1.25 µM, OCI-C5x cells, without rucaparib) 82.2% | viability ([11]; at 1.25 µM, OCI-P5x cells, with rucaparib 20 µM, 100% = cells with rucaparib alone) 38.2% | viability ([11]; at 1.25 µM, OCI-P5x cells, without rucaparib) 61.5% | viability ([11]; at 5 µM, OCI-C5x cells, with rucaparib 10 µM, 100% = cells with rucaparib alone) 49.5% | viability ([11]; at 5 µM, OCI-C5x cells, without rucaparib) 51.1% | viability ([11]; at 5 µM, OCI-P5x cells, with rucaparib 20 µM, 100% = cells with rucaparib alone) 25.6% | viability ([11]; at 5 µM, OCI-P5x cells, without rucaparib) 32.7%
0.759: fold change [8, 14]
3730: cell count [8, 16]

OCCn1cc(-c2cnc3nnn(Cc4ccc5ncccc5c4)c3n2)cn1
8280: cell count [8, 16]
7870: cell count [8, 15]
1.2: fold change [8, 14]
0.57: z-score [10, 18]
2.68: SSMD [9]
7630: cell count [9]
active: viability [11, 21] 99.5%
inactive: outcome [1] | outcome [2] | outcome [3] | outcome [4] | outcome [5] | outcome [7] | outcome [12] | fold change [8, 13] 0.95 | plate-normalised HSF1 focus index [9] 1.17 | z-score [10, 17] -0.449 | viability [11, 19] 111% | viability [11, 20] 109% | viability [11, 22] 102% | viability [11, 23] 118% | viability [11, 24] 110% | viability [11, 25] 106% | viability [11, 26] 105% | viability [11, 27] 119% | viability [11, 28] 113% | viability [11, 29] 102% | viability [11, 30] 102% | viability [11, 31] 118% | viability [11, 32] 112%
